Screens from PubChem.
This excerpt belongs to a sample that is enriched for hits.
Pf Dd2 inh: Plasmodium falciparum Dd2 growth inhibition; 120,000 compounds, 4.3% hits; Potency, µM (top dose mostly 28.9 µM), actives largely listed as inhibitors; AID 1347417; P. falciparum Dd2 growth, SYBR Green, 72 h; active = well fitted inhibition curve with a large enough effect; also: nearly all actives have a fitted effect of over 65% in size
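Infected erythrocytes (Dd2, 0.3% parasitemia, 2.5% hematocrit final) are added to compound in RPMI-1640/Albumax II medium, grown 72 h at 37C in low oxygen, then lysed with saponin/Triton-X containing SYBR Green and read by fluorescence.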
A number is an active result; [ ] = dose if it differs, or a comment.

Screening Cc1oc(-c2ccc(C(F)(F)F)cc2)nc1CN(C)C(C)c1cccs1 (centres undefined) returned Pf Dd2 inh inactive.
For CCCc1nnc([C@H]2CCN(C3CCN(C(C)=O)CC3)C2)o1 the results were Pf Dd2 inh inactive.
Cn1ncc2c(-c3ccc([S+](C)(=O)[O-])cc3)cc(C(=O)N3CCCC3)nc21 was read as Pf Dd2 inh inactive.
CCCc1noc(-c2nc(-c3ccc4c(c3)OCO4)no2)n1 was read as Pf Dd2 inh inactive.
`CC(=O)c1ccc(N2C(=O)N(CC(=O)c3ccc(C)cc3)c3ccccc3S2(=O)=O)cc1` gave Pf Dd2 inh inactive.
`COc1cccc(C2C=C(c3ccccc3)Nc3c(C(=O)Nc4ccccc4)cnn32)c1OC` (centres undefined) gave Pf Dd2 inh inactive.
COc1ccccc1NC(=O)N1CCC(N(C(=O)C2CC2)C2CCOCC2)CC1 was read as Pf Dd2 inh 4.47µM.
`COC(=O)N1CCCC2(C1)C(=NC1CCCC1)NC(=O)N2c1cc(F)cc(F)c1` (centres undefined) gave Pf Dd2 inh inactive.
For COc1cc(-c2[nH]ncc2CN(CCO)Cc2cccs2)cc(OC)c1OC the results were Pf Dd2 inh inactive.
`Cc1noc2c(-c3cccnc3NCCCn3ccnc3)cc(-c3ccccc3)nc12` gave Pf Dd2 inh 10µM.
Screening COc1ccc(C2=NOC3(CCN(Cc4ccccc4)C3)C2)cc1 (centres undefined) returned Pf Dd2 inh inactive.
For Cc1cnc(-c2ccccc2)n1C1CCCNC1 (centres undefined) the results were Pf Dd2 inh 6.3µM.
For COc1ccccc1CNC(=O)CCc1nc(C2CCCN2C(=O)NC(C)C)no1 (centres undefined) the results were Pf Dd2 inh inactive.
For O=C(c1ccccc1Cl)N1CCC2(C1)C(=O)N(CCc1ccccc1)c1ccccc12 (centres undefined) the results were Pf Dd2 inh inactive.
`COc1ccc(-c2nc(C3CC3)nc3c2CCN(Cc2ccc(NC(C)=O)cc2)CC3)cc1` gave Pf Dd2 inh 8.91µM.
For O=C1NC(=NC2CCCCC2)C2(CCN([S+](=O)([O-])c3ccsc3)C2)N1c1cccnc1 (centres undefined) the results were Pf Dd2 inh inactive.
For CCOC(=O)Cn1cc2c(c1-c1ccc(Cl)cc1)c(=O)n(C)c(=O)n2C the results were Pf Dd2 inh inactive.
`Cc1ccsc1C(=O)N1CCC(c2nc(-c3ccccc3)no2)C1` (centres undefined) gave Pf Dd2 inh inactive[5.79 µM].
For COc1ccc2[nH]cc(CCN=C(NC(=O)c3cccc(Cl)c3)Nc3nc(C)cc(C)n3)c2c1 the results were Pf Dd2 inh 8.91µM.
Screening COc1ccc(OCC(=O)Nc2c(C(=O)N3CCN(c4ccccc4)CC3)oc3ccccc23)cc1 returned Pf Dd2 inh 11µM.
Screening Cc1cccc(C(=O)N2CCC(c3noc(CO)n3)C2)c1 (centres undefined) returned Pf Dd2 inh inactive.
O=C(c1ccc(C(F)(F)F)cc1)N1CCN2C(=O)N(Cc3ccc(F)cc3)C[C@H]2C1 was read as Pf Dd2 inh inactive.
Screening CC(C)c1noc(-c2cn(C3CCN(C(=O)c4ccc(F)c(F)c4)C3)nn2)n1 (centres undefined) returned Pf Dd2 inh inactive.
Screening CC(C)CCN1CCNC(=O)C1CC(=O)N(Cc1nccs1)C1CC1 (centres undefined) returned Pf Dd2 inh inactive.
Screening O=S(=O)(c1cccc(F)c1)N1CC(c2nnc(-c3ccncc3)o2)C2(CCOCC2)C1 (centres undefined) returned Pf Dd2 inh inactive.
For Cc1cc(C(=O)N2C[C@@H](COc3ccccc3)[C@H](C(N)=O)C2)no1 the results were Pf Dd2 inh inactive.
Screening CCOC(=O)C1(Cc2ccccc2C(F)(F)F)CCN(C(=O)c2ccc[n+]([O-])c2)CC1 returned Pf Dd2 inh inactive.
`CNC(=O)[C@@H]1CN(C(=O)c2cc(C)on2)C[C@H]1COC` gave Pf Dd2 inh inactive.
For CC(=O)Nc1ccc(CN2CCC(c3nc4ccc(F)cc4c(=O)[nH]3)CC2)cc1 the results were Pf Dd2 inh inactive.
For CCc1ccccc1NC(=O)Cn1c(=O)n(Cc2ccccc2)c(=O)c2c(C)c(C(=O)N(C)C)sc21 the results were Pf Dd2 inh 4.47µM.
For Cc1noc(C)c1S(=O)(=O)N1CC(N(CC(C)C)C2CCOCC2)C1 the results were Pf Dd2 inh inactive.
For CCOc1ccc(-c2cc3nc(C4CCN(C(=O)OC(C)(C)C)CC4)c(C(=O)Nc4c(C)cccc4C)cn3n2)cc1 the results were Pf Dd2 inh 2.5µM.
For COCCN1CCC(N2CCN(C(=O)c3ccccc3Br)CC2)C1=O (centres undefined) the results were Pf Dd2 inh inactive.
For COc1cccc(CN2CCc3c(cc(C(=O)Nc4cccc(C)c4C)n3C)C2)c1 the results were Pf Dd2 inh 4.5µM.
Cc1ccc(CNC(=O)CC2Sc3ncccc3N(C)C2=O)cc1 (centres undefined) was read as Pf Dd2 inh inactive.
For Cc1ccc(NC(=O)c2ccc3c(c2)N(C)C2CCCN2C3=O)cc1C (centres undefined) the results were Pf Dd2 inh inactive.
